Lamin A splicing = qHTS Assay for Modulators of Lamin A Splicing; HeLa LMNA splicing GFP/RFP minigene ratio, 48 h; Potency, µM (top dose mostly 46.1 µM), for inactives: at the highest dose ratio change, negative = inhibition, actives largely listed as inhibitors; 200,000 compounds, 0.01% hits; AID 1487, 2009; active = well fitted inhibition curve with a large enough effect in the signal ratio, with a control signal flat, not every such curve was filed as active; inconclusive = small, poorly fitted or top-dose-only effect, or effect the other way, or a change in a side signal; the % refers to the signal ratio; note: potency is the fitted concentration of half-maximal effect
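S3 HeLa cells stably expressing lamin A-EGFP splicing minigene plus DsRed2, 600 cells/well, 48 h compound exposure at 37C. Laser-scanning cytometry; analysed as GFP (500-530 nm)/RFP (575-640 nm) total intensity ratio; 0.5% DMSO vehicle.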
IMPase cell inh = qHTS Assay for Identifying the Cell-Membrane Permeable IMPase Inhibitors; Inositol monophosphatase 1 (Rattus norvegicus), P97697; CHO-M1 cells, IP1 accumulation, HTRF TR-FRET ratio; inhibition (IP1 accumulation), % at 46.1 µM; 120,000 tested, under 10 active; AID 901, 2007; active = well fitted curve in the direction sought with a large enough effect in the signal ratio, not every such curve was filed as active; inconclusive = small, poorly fitted or top-dose-only effect, or a change in a side signal; inactive = no such curve, though single readings can be large or run the other way; the % refers to the signal ratio;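 note: cells stimulated with carbachol in lithium chloride buffer; plate controls were DMSO basal wells for no effect and reference inhibitor wells for full effect; higher means more IMPase inhibition seen as more IP1 and lower FRET ratio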
Target sequence (P97697 whole entry, looked up): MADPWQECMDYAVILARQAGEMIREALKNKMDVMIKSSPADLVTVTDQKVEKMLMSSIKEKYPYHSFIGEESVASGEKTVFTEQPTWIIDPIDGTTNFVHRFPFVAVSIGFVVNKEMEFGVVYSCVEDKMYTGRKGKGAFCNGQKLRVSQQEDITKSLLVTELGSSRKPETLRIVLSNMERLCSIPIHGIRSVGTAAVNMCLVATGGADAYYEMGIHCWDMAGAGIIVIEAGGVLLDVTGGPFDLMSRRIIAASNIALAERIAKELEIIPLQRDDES
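CHO-M1, 2000 cells/well, cultured 16–30 h; cpd up to 46 uM; carbachol (50 uM solution, stimulation buffer w/ 50 mM LiCl, pH 7.4), 30 min 37C; IP-One TR-FRET, 10 min RT; Ex 320/Em 665, 620; Hill-fit AC50.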
ALDH1A1 inh = qHTS Assay for Inhibitors of Aldehyde Dehydrogenase 1 (ALDH1A1); Aldehyde dehydrogenase 1A1 (Homo sapiens), P00352; Purified ALDH1A1, NADH fluorescence, propionaldehyde substrate; Potency, µM (highest dose often 75.3 µM), inactives show top-dose activity, negative = inhibition, usual class: inhibitors; 220,000 compounds, 7.3% hits; AID 1030, 2008;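 note: potency is the fitted concentration of half-maximal effect; plate controls were no enzyme wells and a reference inhibitor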
HPGD inh = qHTS Assay for Inhibitors of HPGD (15-Hydroxyprostaglandin Dehydrogenase) | 15-hydroxyprostaglandin dehydrogenase [NAD(+)] (Homo sapiens), P15428 | AID 894, 2007 | purified HPGD, NADH fluorescence kinetic, PGE2 substrate | Potency, µM, inactives show at the highest dose activity change, negative = inhibition, most hits filed as inhibitors | 150,000 compounds, 4.3% hits; note: potency is the fitted concentration of half-maximal effect
Target sequence (P15428 whole entry, looked up): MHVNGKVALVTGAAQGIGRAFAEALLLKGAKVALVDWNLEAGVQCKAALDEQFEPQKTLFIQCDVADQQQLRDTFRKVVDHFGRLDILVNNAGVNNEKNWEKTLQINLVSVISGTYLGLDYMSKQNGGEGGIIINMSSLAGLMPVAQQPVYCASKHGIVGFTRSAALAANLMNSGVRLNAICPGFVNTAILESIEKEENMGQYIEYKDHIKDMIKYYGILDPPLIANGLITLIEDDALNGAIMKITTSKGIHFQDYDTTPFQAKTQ
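20 nM HPGD preincubated 15 min at room temperature with compound in 50 mM Tris-HCl pH 8, 0.01% Tween 20. Started with 1 mM NAD+ and 30 uM prostaglandin E2; NADH fluorescence (360/450 nm) read 5 times over 30-s intervals, last minus first.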
PNC assembly inh = High Content Assay for Compounds that inhibit the Assembly of the Perinucleolar Compartment | 140,000 compounds, 3.1% hits | activity change (PNC), negative = inhibition, % at 10 µM | PC3M PTB-GFP, PNC prevalence imaging, 16 h; stronger effect = lower value | AID 2417, 2010;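 active = readout at or below -70, meaning at least 70% loss of cells showing the perinucleolar compartment, a nuclear body marking cancer cells; inconclusive = readout between -30 and a set limit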;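 note: plate controls were DMSO wells for no effect and camptothecin positive control wells for full effect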
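Compounds are pinned in duplicate onto adhered PC3M cells stably expressing GFP-tagged PTB and incubated 16 h at 37 C. Cells are then fixed, nuclei stained with Hoechst, and PNC-positive cells counted.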
KinaseGlo FLuc = Counterscreen for Luciferase (Kinase-Glo TM) Inhibition. Luciferin 4-monooxygenase (Photuris pensylvanica), Q27757. Kinase-Glo luciferase, ATP luminescence, 8 min. Potency, µM (titrated, usually from 38.3 µM), without a hit: at the highest dose activity change, negative = inhibition, hits mostly inhibitors. 200,000 compounds, 0.28% hits; active = well fitted inhibition curve with a large enough effect; inconclusive = small, poorly fitted or top-dose-only effect; note: potency is the fitted concentration of half-maximal effect; nearly all actives have a fitted effect of over 60% in size
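Luminescence was the read-out, taken after 8-minute incubation at ambient temperature. Luciferase turned over luciferin with 10 uM ATP in imidazole pH 7.2 buffer containing KCl, MgCl2, Tween 20 and BSA.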
An asterisk follows results filed as active; u = inconclusive; x = no result shown; [ ] = remark or other dose. Hits are enriched below; roughly 10% of the tested compounds scored in any of these assays. Unless noted, calls come from the whole dose curve; as a rule, active = well fitted inhibition curve with a large enough effect (not every such curve was filed as active); inconclusive = small, poorly fitted or top-dose-only effect, or another doubt; inactive = no such curve, though single readings can be large or run the other way. Unless noted, % is set by controls: 0 for no effect and ±100 for the full control effect.

SMILES	Lamin A splicing	IMPase cell inh	ALDH1A1 inh	HPGD inh	PNC assembly inh	KinaseGlo FLuc
COC(=O)c1sccc1S(=O)(=O)N(CC(=O)Nc1cc(C)ccc1C)c1ccc(C)c(C)c1	-10.4%[46 µM]	x	x	x	x	x
CC(C)=CCC[C@](C)(O[C@@H]1O[C@H](CO)[C@@H](O)[C@H](O)[C@H]1O)[C@H]1CC[C@]2(C)[C@@H]1[C@H](O)C[C@@H]1[C@@]3(C)CC[C@H](O[C@@H]4O[C@H](CO)[C@@H](O)[C@H](O)[C@H]4O[C@@H]4O[C@H](CO)[C@@H](O)[C@H](O)[C@H]4O)C(C)(C)[C@@H]3[C@@H](O)C[C@]12C	x	x	5.5%	-4.8%	x	4.2%[39.9 µM]
CC(=O)c1cccc(N=c2scc(-c3ccc(S(=O)(=O)N4CCOCC4)cc3)n2CCO)c1	u	x	25.1µM*	-7.4%	60.1	-3.0%
O=C(NCCc1c[nH]c2ccccc12)C(F)(F)F	35.2%	-0.5	-12.2%	-24.4%	6.5	-0.9%
COc1ccc(CNc2nc(NCc3ccc(OC)cc3)n(C(=O)c3ccccc3[N+](=O)[O-])n2)cc1	-1.9%	8.3	20µM*	-21.5%	-20.0	-1.1%
O=C1[C@@H]2[C@@H](C(=O)N1c1ccc(OCc3ccccc3)cc1)[C@@H]1c3ccccc3[C@@H]2[n+]2ccccc21	x	x	-9.6%[13.5 µM]	-4.2%	x	-5.2%[7.66 µM]
O=C(C1CC(=O)N(C2CCCC2)C1)N1CCC(Cc2ccccc2)CC1 (stereo not given)	9.2%	-3.5	u	-3.0%	-106.2*	-4.0%
CCCN1Cc2cccc(C(=O)NC(CC(=O)OCC)c3ccc(C)cc3)c2C1=O (stereo not given)	x	x	12.6µM*	x	x	x
Cc1cc(C)c(NC(=O)CSc2nccn2C)c(C)c1	4.0%	x	-7.3%	6.31µM*	-17.1	-0.1%
Cc1ccccc1NNC(N)=S	-3.2%[46 µM]	x	22.4µM*	x	x	-2.4%
C/C=C1/C2C=C(C)CC1(N)c1ccc(=O)[nH]c1C2 (stereo not given)	x	x	2.6%	0.6%	x	3.1%[39.9 µM]
C/C(N)=C(/C#N)C(=O)CSc1nc(C2CCCCC2)n(-c2ccccc2)n1	20.5%	2.6	31.6µM*	-13.8%	5.8	-1.2%
O=[N+]([O-])c1cccc(Cl)c1NCCNS(=O)(=O)c1ccc(Cl)cc1	-15.3%	-3.4	u	-4.5%	u	2.2%
COc1cc(-c2nnc(SCc3cc(=O)oc4cc(O)c(O)cc34)o2)cc(OC)c1OC	u	2.9	u	7.94µM*	-7.4	-4.8%
COc1nc(Cl)nc(Cl)c1Cl (tested in a mixture with another compound)	x	x	5.8%[13.5 µM]	-3.9%	x	-5.5%[7.66 µM]
COc1ccc(OC)c(S(=O)(=O)Nc2ccc(O)c(Sc3ncn[nH]3)c2)c1	u	13.4	7.5%	22.4µM*	-28.4	-1.0%
C=C1C2=CC(=O)OC(c3ccoc3)[C@]2(C)CCC1[C@]1(C)C=CC(=O)C(C)(C)C1CC(=O)OC (stereo not given in full)	x	x	u	-3.7%	x	-6.0%
O=C(C1=COCCO1)N1CCN(C(c2ccccc2)c2ccccc2)CC1	5.4%	11.9	8.91µM*	-17.2%	14.0	1.2%
CC(C)N(CCC(=O)c1ccc2ccccc2c1)Cc1ccccc1	u	5.6	0.282µM*	u	x	-1.8%
O=C(NC(=S)N1CCN(c2ccc(Cl)cc2[N+](=O)[O-])CC1)c1cccs1	u	-9.7	7.94µM*	-26.6%	-112.5*	5.7%
CCCCCCN(C(=O)CCCCCN1C(=O)NC(c2ccc(Cl)cc2)C(C(=O)OCc2ccccc2)=C1C)C(C(=O)NCCCC)c1ccc(OCC(=O)OC)c(C(=O)OC)c1 (stereo not given)	-0.4%	x	-4.8%	-14.3%	23.0	-6.9%
CC(C)CN(C)C(=O)CCc1nnc(Cc2ccc(-c3ccccc3)cc2)o1	x	x	-1.9%	x	x	x
Cc1cc(NCCN(C)C)n2nc(-c3cccs3)cc2n1	-9.3%	-2.7	u	u	-88.7*	-8.1%
COc1ccc2c(c1)O[C@H](c1ccc3c(c1)OCO3)[C@@H](OC(=O)Nc1ccc(OC(F)F)cc1)C2=O	x	x	6.3%	-5.8%	x	0.4%
O=C(Nc1nc(-c2ccccc2)cs1)C1c2ccccc2Oc2ccccc21	8.7%	0.0[1.84 µM]	1.78µM*	-14.2%	-16.7	2.3%
SMILES	Lamin A splicing	IMPase cell inh	ALDH1A1 inh	HPGD inh	PNC assembly inh	KinaseGlo FLuc
Cn1c(Cc2ccccc2)nnc1SCC(=O)Nc1ccccc1N1CCOCC1	-5.7%	8.8	7.0%	-3.1%	21.3	-0.9%
O=C(c1csc2ccccc12)N1CCN(c2ccccn2)CC1	3.1%	8.2	u	-14.4%	u	-0.6%
CC1CCCCN1C(=O)c1ccc(COc2ccc([N+](=O)[O-])cc2)o1 (stereo not given)	u	x	14.1µM*	22.4µM*	u	2.4%
Cn1c(=O)c2c(nc(Sc3ncccn3)n2Cc2ccccc2Cl)n(C)c1=O	-10.8%	1.0	u	-6.4%	u	-0.4%
COc1ccc(C)cc1S(=O)(=O)Nc1cccc(-c2ccc(N3CCCC3)nn2)c1	0.8%[46 µM]	x	x	x	x	x
CSC(N)=NCCCC(N)C(=O)O (stereo not given)	7.9%	x	9.6%	0.4%	x	-2.8%
NNC(=O)c1cccc(COc2ccc(Br)cc2)c1	-10.4%	3.4	0.631µM*	-6.2%	u	-0.6%
O=S(=O)(NCCSc1nnnn1-c1ccccc1)c1cccs1	-8.2%	-0.6	12.6µM*	-10.0%	-10.5	-0.6%
O=C(COc1ccc(Cl)cc1Cl)N1CCCN(C(=O)COc2ccc(Cl)cc2Cl)CC1	1.7%	1.5	7.9%	-0.5%	3.3	-2.9%
O=c1n(-c2ccccc2)c(=O)n2n1CCCC2	14.1%	-8.8	-4.3%	-8.0%	-120.4*	-0.3%
O=C(c1ccccc1)c1ccc(-c2ccc(O)cc2)cc1	u	x	-12.1%	x	x	x
COc1cc(NC(=S)NCc2cccnc2)cc(OC)c1OC	x	x	u	x	x	8.3%
Cc1ccc(C(=O)Nc2ccc(Br)cc2)cc1S(=O)(=O)NCc1ccccc1	x	19.5	x	x	x	x
Cc1ccsc1/C=N/n1c(COc2ccccc2)n[nH]c1=S	u	-3.1	20µM*	14.1µM*	-16.6	3.2%
O=C(CSc1nccn1-c1ccccc1)Nc1ccc2c(c1)OCO2	u	0.4	u	-17.9%	-20.5	-3.8%
CC(CC(=O)Nc1cc([N+](=O)[O-])ccc1Cl)c1ccccc1 (stereo not given)	4.4%	-4.6	-5.6%	-10.8%	-0.9	-4.4%
Cc1[nH]c2ccccc2c1C(=O)C(=O)N1CCN(C(=O)c2ccco2)CC1	x	x	6.31µM*	x	x	3.7%
COC(=O)c1cccc(NC(=O)CCc2ccccc2)c1	6.7%	x	25.1µM*	25.1µM*	-27.8	-4.6%
Cn1nnnc1SCc1ccc(C(=O)Nc2ccccc2F)cc1	11.9%	14.5	u	15.8µM*	-4.4	-18.3%
O=C1NN(c2ccc(Cl)c(Cl)c2)C(=O)/C1=C/c1cccc(OC(=O)c2cccs2)c1	0.9%	-0.8	u	10µM*	5.7	-5.4%
